Assay outcomes deposited in PubChem by Paczesny and Yang Labs, IUPUI and University of Michigan.
ST2 IL33 inh: inhibitors of human ST2 (IL1RL1) binding to IL-33; Q01638; AlphaLISA ST2-Fc/biotin-IL-33 interaction, 1 h; inhibition, % for hits at 17 µM; 78,000 tested, 2.3% active; AID 1259354; in the data active means inhibition above about 30%
Target sequence (Q01638 whole entry, looked up): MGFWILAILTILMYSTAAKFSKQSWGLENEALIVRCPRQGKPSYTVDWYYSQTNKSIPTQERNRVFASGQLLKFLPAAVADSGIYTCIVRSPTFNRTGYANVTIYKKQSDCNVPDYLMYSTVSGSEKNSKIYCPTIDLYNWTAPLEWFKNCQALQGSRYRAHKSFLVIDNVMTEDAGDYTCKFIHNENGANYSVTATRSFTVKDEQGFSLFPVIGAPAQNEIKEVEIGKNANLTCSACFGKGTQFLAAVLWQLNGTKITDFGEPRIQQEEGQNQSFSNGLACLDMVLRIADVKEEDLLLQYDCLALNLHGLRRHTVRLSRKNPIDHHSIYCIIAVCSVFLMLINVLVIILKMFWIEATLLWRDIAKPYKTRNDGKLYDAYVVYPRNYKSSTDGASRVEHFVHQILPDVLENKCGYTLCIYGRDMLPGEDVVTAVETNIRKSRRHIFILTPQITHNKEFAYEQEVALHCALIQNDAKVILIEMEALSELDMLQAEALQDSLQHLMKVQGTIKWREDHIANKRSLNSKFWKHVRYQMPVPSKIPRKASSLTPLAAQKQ
* = called active by the depositor; i = inactive. Shown is part of a subset that was picked to be rich in hits.

SMILES	ST2 IL33 inh
CN(CC(=O)Nc1ccc(C(=O)O)cc1)S(=O)(=O)c1ccccc1	i
Clc1ccc2c(c1)C1CC(c3ccccc3)=NN1CO2 (centres undefined)	i
O=C(COc1ccc(Cl)cc1)Nc1cccc(C(F)(F)F)c1	i
CCCCC(=O)Nc1cccc(OCc2cc(=O)n3ccc(C)cc3n2)c1	i
N#C/C(=C/C=C/c1ccccc1)c1nc(-c2cccs2)cs1	60%*
Cc1onc(-c2ccccc2)c1C(=O)Nc1cc2cccc([N+](=O)[O-])c2oc1=O	46%*
O=C(Nc1nonc1-c1nc2ccccc2[nH]1)c1ccccc1Cl	32%*
COc1ccc(C2=NNC(c3ccccc3)C2)c(O)c1 (centres undefined)	i
Brc1cccc(CN2CCSCC2)c1	i
O=C(Nc1ccc(-c2csc(-c3ccccc3)n2)cc1)c1cc2ccccc2oc1=O	i
COc1ccc(NC2=C(C)C(=O)CC2)cc1	i
O=C(Nc1cccc(F)c1)N1CCN(c2ccc(F)cc2)CC1	i
Cc1ccc(CN2CC[C@H](c3nnc(-c4cncn4C)o3)C2)o1	i
CC(C)c1ccc(NC2CCCN(CC(=O)Nc3cnn(C)c3)C2)cc1 (centres undefined)	i
CCOc1ccc(/C=C2/OC(=O)c3c2cc(C)[nH]c3=O)cc1OC	51%*
COc1ccc(-c2cc(C(=O)Nc3ccc(S(N)(=O)=O)cc3)c3ccccc3n2)c(OC)c1	i
Cc1cc(N2CCOCC2)nc2ccc(NC(=O)CCC(=O)Nc3ccc(C(C)C)cc3)cc12	i
CCC(C)NC(=O)C1CC1c1ccccc1 (centres undefined)	i
COc1c(Cl)cc(Cl)cc1C(=O)Nc1ccccc1N1CCOCC1	i
CC1=NN(c2ccccc2)C(=O)/C1=C\c1ccc(N(C)C)c(Br)c1	39%*
COc1cccc(OCC(O)CN2CCOCC2)c1 (centres undefined)	i
COc1cccc(-n2cc(C(=O)NC(C)C(=O)O)c3ccccc3c2=O)c1 (centres undefined)	i
Cc1cccc(C)c1N=C1C(=O)Nc2ccc(Br)cc21	i
COc1cccc(NC(=O)CCC2CCN(C(=O)Cc3nonc3C)CC2)c1	i
O=C1NN(c2cccc(Br)c2)C(=O)/C1=C\c1ccccc1	i
SMILES	ST2 IL33 inh
O=C1C(=O)N(CN2CCCCCC2)c2ccccc21	42%*
Cc1cccc2nc(C(=O)N3CC(c4ccncc4)C3)cn12	i
COc1ccccc1CN1C(=O)CN(C2CCCCC2)C(=O)C1c1cccc(Br)c1 (centres undefined)	i
CCCOC(=O)C1=C(C)NC2=C(C(=O)C(C(=O)OC)C(C)C2)C1c1cccc(OC)c1OC (centres undefined)	i
Cc1ccc(OC2CCN(C(=O)C3CCC(=O)N(CCN4CCOCC4)C3)CC2)cc1 (centres undefined)	i
COc1ccc(CCNC(=O)c2ccc(Cn3c(=O)[nH]c4ccsc4c3=O)cc2)cc1OC	i
CCOC(=O)c1sc(=Nc2ccccc2)n(Cc2ccccc2)c1C	i
O=C1CSC(c2cccc(Cl)c2Cl)N1c1ccc(F)cc1 (centres undefined)	i
C=CCC(CC=C)(NS(=O)(=O)c1ccc(NC(C)=O)cc1)c1ccccc1	i
CC1CCCCN1S(=O)(=O)c1ccc2[nH]c(=O)cc(C(=O)NCCCN3CCCC3)c2c1 (centres undefined)	i
CCCN(CCC)CCCNC(=O)c1cc2cc3ccc(Cl)cc3nc2o1	i
COc1ccc(CN(C)c2cc(C3CCCNC3)nc(C)n2)cc1 (centres undefined)	i
CN1CCN(Cc2cc(O)ccc2[N+](=O)[O-])CC1	i
Cc1cc(N2CCOCC2)cc2c3ccccc3n(C)c12	i
CCCc1nc2nc[nH]n2c(=O)c1NC(=O)NCCc1ccccc1	i
CCOC(=O)c1c(N)n(-c2ccc(OCC)cc2)c2nc3ccccc3nc12	i
O=C(c1ccc2c(c1)C1C=CCC1C(c1ccc([N+](=O)[O-])cc1)N2)N1CCCC1 (centres undefined)	40%*
Brc1ccc(-c2ncnn2-c2ccc(Br)nc2)cc1	i
CCN(CC)c1ccc(C(=O)Nc2nc3ccc4sc(C)nc4c3s2)cc1	i
O=C(CSc1nc(-c2ccccc2)[nH]c1-c1ccc(F)cc1)Nc1nccs1	i
CCOc1ccc(C2CC(c3c(F)cccc3Cl)n3ncnc3N2)cc1 (centres undefined)	i
Cc1ccc(S(=O)(=O)N2CCN(c3nc(-c4cccs4)cs3)CC2)cc1	32%*
COc1ccc(OC)c(-c2cc(C(=O)Nc3sc4c(c3C(N)=O)CCC(C)C4)no2)c1 (centres undefined)	i
O=C(CCCn1cnnn1)NCc1cccnc1N1CCCCCCC1	i
O[C@@H]1C[C@@H](c2nc(-c3ccc(C(F)(F)F)cc3)no2)N(Cc2ccc(-c3ccccn3)cc2)C1	i
SMILES	ST2 IL33 inh
O=C(N/C(=C\c1ccc2c(c1)OCO2)C(=O)N1CCOCC1)c1ccc(Br)cc1	i
COc1ccc(CN2C[C@H](O)C[C@H]2c2nc(-c3ccc(F)cc3)no2)c(OC)c1OC	47%*
O=C1c2ccccc2C(=O)c2c1nc1n2CCOC1	i
N#Cc1ccccc1-c1nc2c3c(c(N)ccc3n1)C(=O)c1ccccc1-2	42%*
Cc1c(Cl)c([N+](=O)[O-])nn1CCCC(=O)Nc1cc(C(F)(F)F)ccc1Cl	i
COc1ccccc1-c1ccc(C(=O)N2CC[C@H](CO)[C@@H](O)C2)cc1	i
CC(C)CCNS(=O)(=O)c1ccc2c(c1)C(=O)c1cc(S(=O)(=O)NCCC(C)C)ccc1-2	36%*
CCCCn1ncc(C)c1NC(=O)c1ccsc1	31%*
COc1ccc(Cl)cc1/C=C1\C(=O)Nc2ccc(Br)cc21	35%*
CCC1CCCCN1S(=O)(=O)c1cc(Br)cc2c1N(C(C)=O)C(C)C2 (centres undefined)	i
CCn1c(C2CCCN(C(=O)c3cc(CC(C)C)nc(C)n3)C2)n[nH]c1=O (centres undefined)	i
O=C(c1ccc([N+](=O)[O-])cc1)N1CCSC1c1cccc(Cl)c1 (centres undefined)	i
CC(=O)Nc1ccc(NC(=O)c2cc(I)ccc2Cl)cc1	i
Cc1nc(CN(C)C2CCN(c3cccc(C)c3C)CC2)no1	i
Nc1c(Oc2ccccc2)c(Oc2ccccc2)c(N)c2c1C(=O)c1ccccc1C2=O	92%*
Cc1ccc(S(=O)(=O)Cc2noc([C@@H]3C[C@@H](O)CN3Cc3ccc(S(C)(=O)=O)cc3)n2)cc1	i
CN1C[C@@H](NC(=O)c2ccc(-c3ccccc3)cc2)C[C@H]1c1nc(-c2ccc(Cl)cc2)no1	i
Cc1cc[n+](C2C(c3ccc([N+](=O)[O-])cc3)C(C#N)=C([S-])NC2(O)C2CC2)cc1 (centres undefined)	59%*
COc1ccc(C(=O)NC[C@H]2O[C@@H](CO)[C@@H](O)[C@H]2N2CCN(c3cccc(C(F)(F)F)c3)CC2)cc1	i
COc1cccc(Cn2c(CNC(=O)c3ccccc3Br)nc3cccnc32)c1	i
C=CCNC(=O)/C(=C/c1ccc2c(c1)OCO2)NC(=O)c1ccccc1OC	i
O=C(CCCc1ccccc1)Nc1ccccc1-c1ccccc1	i
COc1ccc(OC)c(S(=O)(=O)N2CCN(c3cc(-c4cccc(C)c4)ncn3)CC2)c1	i
Cc1ccc(-c2cc(C(=O)NN)c3ccccc3n2)s1	i
CCOC(=O)c1c(C)n(-c2ccccc2)c2c1cc(OC(C)=O)c1ccccc12	i
COc1cc(/C=C(\C#N)c2nc3ccccc3s2)cc(OC)c1OC	34%*
CCN(CC)C(=O)Cn1cnc2sc(C(=O)N3CCN(c4ccccc4)CC3)c(C)c2c1=O	i
CN1CCN(C(=O)c2cccc([N+](=O)[O-])c2)CC1	i
